The campaign covered roughly 330,000 compounds. About 4,100 (1.2%) were called active. This is one part of a sample in which actives are shown more often than they occur. A number with no mark means an inactive call. Rule as the data show it: active = inhibition above about 50%; inactive = the rest.
What follows are compounds tested against Sentrin-specific protease 8 (Homo sapiens) (UniProt Q96LD8) (assay: blockers of human SENP8 peptidase activity – biochemical, luminescence, primary screen (AID 2540)). Conditions: purified SENP8, Z-RLRGG-aminoluciferin cleavage, at 10 µM, active compounds read high.
Chain of Sentrin-specific protease 8 (Homo sapiens) (Q96LD8 whole entry, looked up): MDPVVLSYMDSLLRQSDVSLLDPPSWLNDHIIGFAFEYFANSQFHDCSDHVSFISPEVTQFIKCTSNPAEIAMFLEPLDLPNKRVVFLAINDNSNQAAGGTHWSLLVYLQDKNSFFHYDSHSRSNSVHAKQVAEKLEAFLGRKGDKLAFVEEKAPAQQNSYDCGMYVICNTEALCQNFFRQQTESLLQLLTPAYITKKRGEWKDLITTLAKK
`COc1ccc(/C=C2\CCc3ccccc3C2=O)c(OC)c1OC` was tested, and the inhibition was -6.3%.
With `O=C(O)c1cccc(N=NN2CCCCCC2)c1` the inhibition was 88.8% (active).
With `COCCN(C(=O)CSCc1ccc(C)cc1)c1c(N)n(CC(C)C)c(=O)[nH]c1=O` the inhibition was -1.3%.
`COc1cccc(/C=C/c2ccc3ccccc3n2)c1OC(C)=O` was tested, and the inhibition was 17.7%.
`Cc1cc(C)nc(NC(=O)c2cccc([N+](=O)[O-])c2)c1` gave an inhibition of -2.37%.
In the case of `CCCCCN(C(=O)CCC(=O)OCCOc1ccc(OC)cc1)c1c(N)n(CCCC)c(=O)[nH]c1=O`, the inhibition is reported as 6.98%.
Work on `CCOC(=O)c1sc(NC(=O)c2sc(C)nc2C)nc1C` yielded an inhibition of 13.7%.
For `CCCOC(=O)c1c(NC(=O)c2cnn3c2NC(c2ccccc2)CC3C(F)(F)F)sc2c1CCCC2` (configuration not stated), the inhibition was -1.5%.
With `CS(=O)(=O)n1nc(-c2ccco2)nc1N` the inhibition was 0.284%.
With `CC(C)NC(=S)NN=C1CCCCCCCCCCC1` the inhibition was -4.77%.
For `Cc1ccc(CS(=O)Cc2ccc(C(=O)N3CCOCC3)o2)cc1` (configuration not stated), the inhibition was -6.99%.
In the case of `CCC(C(=O)Nc1ncccn1)(C(F)(F)F)C(F)(F)F`, the inhibition is reported as 2.16%.
In the case of `CC(NC(=O)Nc1cccc([N+](=O)[O-])c1)c1ccc2c(c1)OCO2` (configuration not stated), the inhibition is reported as -0.051%.
Compound `Cc1ccc2nc(/C(C#N)=C\c3ccc(OC(=O)c4cccs4)cc3)[nH]c2c1` has an inhibition of 3.01%.
`O=C(Nc1ccc(Cl)cn1)c1ccc2c(c1)OCCO2` was tested, and the inhibition was 75.8% (active).
`CC(C)CC(O)C1CCN(C(=O)CCc2nnc(-c3ccc4c(c3)OCO4)o2)CC1` (configuration not stated) was tested, and the inhibition was -8.01%.
For `Cc1cccc(NC(=O)c2ccc3ccccc3n2)n1`, the inhibition was 61.5% (active).
Compound `Cn1c(CCN2CCCCCC2)nc2cc(NC(=O)Nc3ccccc3)ccc21` has an inhibition of 1.11%.
In the case of `CC(C)CN(C(=O)CSc1nncn1C)C1CCS(=O)(=O)C1` (configuration not stated), the inhibition is reported as -3.63%.
Work on `CCn1c2ccccc2c2cc(NC(=O)Nc3ccc([N+](=O)[O-])cc3C)ccc21` yielded an inhibition of -10.4%.
In the case of `O=C(CSc1cccc[n+]1[O-])NCCCc1ccccc1`, the inhibition is reported as 3.26%.
`COc1cc(/C=C2\Oc3ccc(C#Cc4ccc(O)cc4)cc3C2=O)cc(OC)c1` gave an inhibition of 5.28%.
`O=C(Nc1ccc2c(c1)CCC2)c1ccc(Br)s1` was tested, and the inhibition was 61.5% (active).
Compound `CCOc1ccc(C(O)Cc2nc3ccccc3n2C)cc1` (configuration not stated) has an inhibition of 1.07%.
For `CC(C)[C@H](NC(=O)N1CCn2c1nc1ccccc12)C(=O)NC1CC1`, the inhibition was -8.07%.
`CC(OC(=O)CCCOc1ccccc1)C(=O)Nc1ccc(Cl)cn1` (configuration not stated) showed an inhibition of -14.4%.
Compound `CCOCC(=O)Nc1ncc(S(=O)(=O)c2ccc([N+](=O)[O-])cc2)s1` has an inhibition of 1.6%.
For `COC(C/C=C/C(=O)[C@@H](C)OCc1ccccc1)OC`, the inhibition was -1.1%.
`COc1ccc(F)cc1C(=O)C1CCCN(C(=O)CCc2ccccn2)C1` (configuration not stated) showed an inhibition of 29.7%.
With `CN1CCN(C2Cc3ccc(Cl)cc3Sc3ccc(F)cc32)CC1` (configuration not stated) the inhibition was -10.9%.
With `COc1ccc(NC(=O)CNc2cc(S(=O)(=O)N3CCOCC3)ccc2N2CCOCC2)c(OC)c1` the inhibition was 7.93%.
`CCN(CC)CCOc1ccc2c(c1)C(=NNC(=O)c1ccccn1)c1cc(OCCN(CC)CC)ccc1-2` was tested, and the inhibition was -1.52%.
In the case of `O=c1c2cc(-c3ccccc3)sc2nc2n1N=C(c1cccs1)CS2`, the inhibition is reported as 57.5% (active).
Work on `Cc1cccc(NS(=O)(=O)c2ccc(C)c(C(=O)NCC(c3ccccc3)N(C)C)c2)c1` (configuration not stated) yielded an inhibition of 8.98%.
With `Cc1nn(-c2ccccc2)c2c1C(=O)NC(=O)C(C)(C)C2` the inhibition was 4.21%.
`CCOC(=O)N1CCN(c2c(NCCN3CCN(c4ccccc4F)CC3)c(=O)c2=O)CC1` gave an inhibition of -9.98%.
Work on `COc1ccccc1-c1nnc(-c2ccc(F)cc2)o1` yielded an inhibition of 24.5%.
In the case of `COC(=O)c1ccc(/C=N/N2C(C)CCCC2C)cc1` (configuration not stated), the inhibition is reported as -6.16%.
`O=C(COC(=O)c1cnc(Cl)c(Cl)c1)NCc1ccco1` was tested, and the inhibition was -1.98%.
In the case of `COCCN(CCOC)S(=O)(=O)NC[C@H]1O[C@@H](n2cnc3c(N)ncnc32)[C@H](O)[C@@H]1O`, the inhibition is reported as 3.39%.
In the case of `O=C(CN1CCN(c2ccc(Cl)cc2)CC1)NCc1cccs1`, the inhibition is reported as -8.2%.
In the case of `Cc1ccc(C)c(-n2c(SCC(=O)O)nc3sc4c(c3c2=O)CCCC4)c1`, the inhibition is reported as -9.61%.
`CC(CNc1ccc([N+](=O)[O-])cc1)NC(=O)c1ccccc1Br` (configuration not stated) showed an inhibition of 0%.
`O=C(NCCCN1CCCC1=O)C(=O)NCC1OCCN1S(=O)(=O)c1ccc(Br)cc1` (configuration not stated) was tested, and the inhibition was -0.009%.
`COc1ccc(NC(=O)CN(C)C(=O)Cc2coc3cc(C)c(C)cc23)cc1` gave an inhibition of -3.13%.
For `O=C(N/N=C/c1ccc(Cl)c(Cl)c1)c1ccc2nc[nH]c2c1`, the inhibition was -2.15%.
Compound `Clc1ccc(C=NC23CN4CN(CN(C4)C2)C3)cc1` has an inhibition of 8.45%.
`Cc1ccc(-c2nc(-c3ccncc3)no2)c(C)c1` gave an inhibition of 42.8%.
In the case of `CC(=O)Oc1ccc2c(=O)oc(-c3ccc([N+](=O)[O-])cc3)nc2c1`, the inhibition is reported as 94.9% (active).
`CC(=O)NCCC(=O)Nc1nc(-c2ccc3c(c2)OCCO3)cs1` showed an inhibition of -10.2%.
For `CC(C)Cn1c(N)c(C(=O)NCc2cccs2)c2nc3ccccc3nc21`, the inhibition was 90% (active).
For `O=C(O)c1c(NC(=O)N2CCCC2)sc2c1CCCC2`, the inhibition was -9.81%.
`Cc1cccc2cc3c(N)c(C(=O)N4CCCc5ccccc54)sc3nc12` was tested, and the inhibition was -4.99%.
With `Cc1ccc(-c2cn(S(=O)(=O)c3cccc([N+](=O)[O-])c3)nc2N)cc1` the inhibition was -7.7%.
For `Cc1ccc(-n2cc3ccc([N+](=O)[O-])cc3n2)cc1`, the inhibition was 68.6% (active).
`Cc1ccc(S(=O)(=O)NC(=O)c2cccc(C)c2)cc1` gave an inhibition of -5.51%.
With `Cc1ccc(Nc2ncnc3c2cnn3C)c(C)c1` the inhibition was 0.699%.
With `Brc1ccc(-c2noc(-c3ccccc3)n2)o1` the inhibition was 73% (active).
In the case of `Cn1ncc(Br)c1C(=O)NCc1cccs1`, the inhibition is reported as -2.84%.
For `O=c1c(-c2ccccc2)coc2cc(O)ccc12`, the inhibition was 55% (active).
Work on `Cc1cccc(C2=N/C(=C/c3cccs3)C(=O)O2)c1` yielded an inhibition of -4.38%.
With `O=C(/C=C/c1ccco1)Nc1ccc(Oc2ccccc2)cc1` the inhibition was 58.9% (active).
With `Clc1ccc(Nc2ccc3ccccc3n2)cc1` the inhibition was 82.3% (active).
In the case of `Cn1c(-c2ccco2)nc2cc3ccccc3cc21`, the inhibition is reported as 94.4% (active).
With `Cc1c(Cl)cccc1NC(=O)NCc1ccc(C)n1C` the inhibition was -0.511%.
`COc1ccccc1OCc1nc2ccccc2s1` was tested, and the inhibition was 94.1% (active).
Compound `O=C(Nc1ccn(Cc2ccccc2F)n1)c1ccc(COc2ccc(Cl)cc2Cl)o1` has an inhibition of 8.53%.
`Cc1ccsc1C(=O)NC1CCCCC1C` (configuration not stated) gave an inhibition of -2.42%.
Work on `O=C(Nc1c2c(nn1-c1ccccc1)CS(=O)(=O)C2)C1CCCC1` yielded an inhibition of -3.98%.
In the case of `CCc1ccc(NC(=O)N2CCc3ccccc3C2)cc1`, the inhibition is reported as -3.45%.
With `Cc1nc(NC(=O)c2ccc3c(c2)OCCO3)ccc1Br` the inhibition was 74.8% (active).
`COc1ccc(-n2nnnc2-c2nc3ccccc3s2)cc1` was tested, and the inhibition was 50.3% (active).
`Cc1cn(C)c(=O)n(C)c1=O` showed an inhibition of -18.1%.
Compound `O=C(c1ccc(F)cc1)n1cc(C(=S)N2CCOCC2)c2ccccc21` has an inhibition of -5.7%.
For `O=C(c1ccco1)N1CCN(C(=S)Nc2cc(F)cc(F)c2)CC1`, the inhibition was 2.74%.
In the case of `COC(=O)c1ccc(C)c(NC(=O)C2CC(=O)N(C3CCCC(C)C3C)C2)c1` (configuration not stated), the inhibition is reported as -6.55%.
`CC(=O)c1cc2c(cc1NC(=O)CN1CCCCCC1)OCO2` was tested, and the inhibition was 6.92%.
For `CN(CC(=O)Nc1ccc(Cl)cc1)CC(=O)Nc1cccc2ccccc12`, the inhibition was -2.39%.
Compound `CC(C)(CSc1nncn1/N=C/c1ccco1)NS(=O)(=O)c1ccc(Cl)cc1` has an inhibition of -9.04%.
`Cc1c(Br)c([N+](=O)[O-])nn1CC(=O)N1CCN(Cc2ccccc2)CC1` gave an inhibition of -7.38%.
In the case of `Cc1ccccc1SCC(=O)OCC(=O)N1CC(=O)Nc2ccccc21`, the inhibition is reported as 4.24%.
With `C[C@H](NC(=O)c1ccccc1Cl)C(=O)OCC(=O)N1CCN(c2ccccc2)CC1` the inhibition was 2.29%.
Work on `CCOC(=O)c1cnc2sccn2c1=O` yielded an inhibition of -2.74%.
In the case of `O=C(Nc1ccc(F)cc1)c1cc2c(s1)CCCC2`, the inhibition is reported as 90.8% (active).
`CC(C)CC(=O)NC(=S)Nc1ccc(F)cc1F` was tested, and the inhibition was 3.9%.
In the case of `Cc1[nH]n(-c2ccc([N+](=O)[O-])cc2)c(=O)c1C=NCCN1CCN(C(=O)c2ccccc2F)CC1`, the inhibition is reported as 64.8% (active).
`CCCc1cc(C(=O)Nc2ccc(C(=O)OC)cc2)cs1` was tested, and the inhibition was -3.33%.
With `CCn1cc(CN2CCC(C(=O)Nc3cccc(-c4cccc(Cl)c4)c3)CC2)c(C)n1` the inhibition was -6.83%.
In the case of `CCOc1ccc(NC(=S)N2CCC(NC(=O)c3ccccc3)CC2)cc1`, the inhibition is reported as -6%.
For `COc1ccc(-c2cc3ccc(OCc4nn[nH]n4)cc3oc2=O)cc1`, the inhibition was 39.6%.
For `O=c1[nH]cnc(O)c1C(c1ccc(F)cc1)c1c(O)nc[nH]c1=O`, the inhibition was -12.7%.
For `Cc1ccc(Nc2nc(Cl)c(C=O)s2)cc1`, the inhibition was 67.8% (active).
`Cc1ccc2nc(N3CCN(C(=O)c4ccco4)CC3)sc2c1` showed an inhibition of -13.8%.
Compound `CNS(=O)(=O)c1cccc(C(=O)OCC(=O)N2c3ccccc3NC(=O)C2(C)C)c1` has an inhibition of -16.6%.
In the case of `C=CCn1c(C)cc(C2=NNC(=NCC)SC2)c1C`, the inhibition is reported as 91.5% (active).
`COc1cc(C(=O)OC2CCOC2=O)c([N+](=O)[O-])cc1OC` (configuration not stated) showed an inhibition of -2.98%.
`O=C(Nc1ccccc1)c1ccc2c(c1)OCO2` was tested, and the inhibition was 66.7% (active).
With `COc1cc(-c2nnc(Cn3cc(C(F)(F)F)ccc3=O)o2)cc(OC)c1OC` the inhibition was -4.14%.
With `COc1cc(SC)ccc1C(=O)Nc1nc(C)cs1` the inhibition was 97.6% (active).
`CCc1cc(CNC(=O)CC2C(=O)NCCN2CC2CCCCC2)on1` (configuration not stated) showed an inhibition of -2.78%.
Compound `CCn1nc(C)c(/C=N/NC(=O)Cc2ccc(Cl)cc2)c1C` has an inhibition of -9.56%.
Work on `CCc1ccc2nc(Nc3ncc(C(C)=O)c(C)n3)nc(C)c2c1` yielded an inhibition of -7.29%.
